From PubChem BioAssay (NCI)
This is part of a sample that, as a whole, favours compounds with a hit. Of some 83,000 tested, about 20% had one in any assay.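 Assay: single dose, 48 h. Readout: percent growth (0 = no net growth; negative = cell death). Active: <10.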 Calls of active or inactive are those of the source.

Test system: A549/ATCC NSCLC
Test: NCI-60 one-dose screen, 48 h (100 = growth as untreated, 0 = no growth, -100 = all killed)
Details: 10 µM unless noted

Row | Compound | growth
1 | C#CCOC(=O)C(N)CSSCC(N)C(=O)O (configuration not stated) | 98.2% (inactive)
2 | Nc1nc(=O)n([C@H]2CC=C(CO)O2)cc1F | 89.7% (inactive)
3 | O=C(Nc1cccc(Cl)c1)Oc1c(Cl)c(Cl)c(Cl)c(Cl)c1Cl | 96.8% (inactive)
4 | COc1ccccc1/C=C/C1=C(C)CCC(c2ccccc2OC)C1C (configuration not stated) | 21.2% (inactive)
5 | Cc1nc2ccccc2c(/C=C/c2ccc(Br)cc2)c1C(=O)/C=C/c1ccccc1 | 14.8% (inactive)
6 | Cc1c2ccncc2c(C)c2c1c1ccccc1n2CCCCCC(=O)O | 89.8% (inactive)
7 | Cn1cc(-c2csc(-c3cn(C)c4ccc(F)cc34)n2)c2cnccc21 | 1.42% (active)
8 | O=C(Nc1ccccc1CNc1nc(Nc2ccc(OCCN3CCCC3)cc2)ncc1Cl)NC1CCCCC1 | 85.4% (inactive)
9 | NC(=O)[C@@H]1Cc2ccccc2CN1C(=O)c1ccc2c(c1)Cc1ccccc1-2 | 64.9% (inactive)
10 | O=C(Nc1ccccc1C(F)(F)F)C1=NCCCCN1 | 102% (inactive)
11 | C/C(=C(\c1ccc(OCCCN(C)C)cc1)c1ccc(OC(=O)Cc2ccccc2)cc1)c1ccc(Cl)cc1 | 63.3% (inactive)
12 | COc1cc(C)cc(-c2c(-c3cc(N4CC(O)C4)nc(-c4cccnc4)n3)cnn2C)c1 | 84.9% (inactive)
13 | Cn1cc(-c2ccc3occ(-c4cccc(-c5ccncc5)c4)c3n2)cn1 | 17.7% (inactive)
14 | O=C1CCc2c(sc3[nH]c(=S)n(-c4cc(C(F)(F)F)cc(C(F)(F)F)c4)c(=O)c23)C1 | 5.85% (active)
15 | COC1CC(O)C2=C(CC3C(/C(C)=C\CC=C(C)C)CCC3(C)O2)C1=O (configuration not stated) | 95.2% (inactive)
16 | COc1ccc(S(=O)(=O)N(C)c2oc(-c3ccc(Cl)cc3)nc2C#N)cc1 | 87.3% (inactive)
17 | O=C(CSc1nnc(-c2ccc(Cl)c(Cl)c2)n1-c1ccccc1)Nc1ccc(C(=O)/C=C/c2ccc(Cl)cc2)cc1 | 68.9% (inactive)
18 | Cc1ccc(C(F)(F)F)cc1N1CCN(C(=O)[C@H]2C[C@H]2c2ccc(C(F)(F)F)nc2)CC1 | 81.5% (inactive)
19 | COc1ccc(S(=O)(=O)NC2c3ccccc3CC2O)cc1OC (configuration not stated) | 102% (inactive)

Row | Compound | growth
20 | CN1CCN(Cc2ccc(NC(=O)c3cncc(C#Cc4c(N)ncc5cc(F)ccc45)c3)cc2C(F)(F)F)CC1 | 45% (inactive)
21 | COc1ccccc1NC(=O)n1c(=O)cc(C)c2ccc(O)cc21 | 105% (inactive)
22 | CCCCCC(C)(O)C(C(=O)O)c1ccccc1 (configuration not stated) | 99.6% (inactive)
23 | C=C(C)[C@@H]1CC[C@]2(C(=O)NC(C)=O)CC[C@]3(C)[C@H](CC[C@@H]4[C@@]5(C)CCCNC(C)(C)[C@@H]5CC[C@]43C)[C@@H]12 | 26.8% (inactive)
24 | Nc1nc(N)c2c(n1)NC(c1cccc(Nc3ccnc4cc(C(F)(F)F)ccc34)c1)CC(c1ccc(Cl)cc1)=N2 (configuration not stated) | 40.8% (inactive)
25 | Cc1cc(=O)oc2cc(Oc3nc(-c4ccccc4)cn4c(-c5ccccc5)cnc34)ccc12 | 56.1% (inactive)
26 | COc1ccc(Cn2cc3c(c2)-c2oncc2CC3)cc1 | 52.1% (inactive)
27 | CN1CCN(Cn2nc(-c3cc(Cl)cc(Cl)c3Cl)oc2=S)CC1 | 104% (inactive)
28 | CC(C)(C)CC(C)(C)Nc1c(-c2c(O)c3ccccc3oc2=O)nc2sccn12 | 90.8% (inactive)
29 | O=C(O)CCCN1C(=O)CSC1=S | 105% (inactive)
30 | O=C(OCc1ccc2c(Br)cc(Br)c(O)c2n1)N1CCN(C(=O)c2cc3ccccc3[nH]2)CC1 | 12.7% (inactive)
31 | COc1cc(-c2ccc(-c3ccc(C(=N)N)s3)s2)cc(OC)c1OC | 32.8% (inactive)
32 | C(CCCSC1=NCCN1)CCSC1=NCCN1 | 104% (inactive)
33 | COc1ccc(NC(=O)c2sc3nc(C)c(C(=O)c4ccccc4)cc3c2N)cc1 | 52% (inactive)
34 | CNc1nc2ncc(-c3c(C)noc3C)cc2n1Cc1ccccc1 | 54.4% (inactive)
35 | COC(=O)[C@H](C)NC(=O)c1ccc(NC(=O)c2[nH]c(C)c(Cl)c2Cl)c(OCCN)c1 | 98.1% (inactive)
36 | Cc1[nH]c(C(=O)Nc2ccc(C(N)=O)cc2OC(C)C)c(Cl)c1Cl | 100% (inactive)
37 | COc1cc(/C=N/NC(=O)c2ccc3nc(-c4ccc(Cl)cc4)[nH]c3c2)cc(OC)c1OC | 85.8% (inactive)

Test system: 786-0 renal
Test: as above
Details: 10 µM unless noted

Row | Compound | growth
38 | C#CCOC(=O)C(N)CSSCC(N)C(=O)O (configuration not stated) | 100% (inactive)
39 | Nc1nc(=O)n([C@H]2CC=C(CO)O2)cc1F | 102% (inactive)
40 | O=C(Nc1cccc(Cl)c1)Oc1c(Cl)c(Cl)c(Cl)c(Cl)c1Cl | 97.9% (inactive)
41 | COc1ccccc1/C=C/C1=C(C)CCC(c2ccccc2OC)C1C (configuration not stated) | 12% (inactive)
42 | Cc1nc2ccccc2c(/C=C/c2ccc(Br)cc2)c1C(=O)/C=C/c1ccccc1 | 2.23% (active)
43 | Cc1c2ccncc2c(C)c2c1c1ccccc1n2CCCCCC(=O)O | 103% (inactive)
44 | Cn1cc(-c2csc(-c3cn(C)c4ccc(F)cc34)n2)c2cnccc21 | -91.6% (active)
45 | O=C(Nc1ccccc1CNc1nc(Nc2ccc(OCCN3CCCC3)cc2)ncc1Cl)NC1CCCCC1 | -25.2% (active)
46 | NC(=O)[C@@H]1Cc2ccccc2CN1C(=O)c1ccc2c(c1)Cc1ccccc1-2 | 97.8% (inactive)
47 | O=C(Nc1ccccc1C(F)(F)F)C1=NCCCCN1 | 98.8% (inactive)
48 | C/C(=C(\c1ccc(OCCCN(C)C)cc1)c1ccc(OC(=O)Cc2ccccc2)cc1)c1ccc(Cl)cc1 | 68.3% (inactive)
49 | COc1cc(C)cc(-c2c(-c3cc(N4CC(O)C4)nc(-c4cccnc4)n3)cnn2C)c1 | 81.6% (inactive)
50 | Cn1cc(-c2ccc3occ(-c4cccc(-c5ccncc5)c4)c3n2)cn1 | 17.7% (inactive)
51 | O=C1CCc2c(sc3[nH]c(=S)n(-c4cc(C(F)(F)F)cc(C(F)(F)F)c4)c(=O)c23)C1 | 18.1% (inactive)
52 | COC1CC(O)C2=C(CC3C(/C(C)=C\CC=C(C)C)CCC3(C)O2)C1=O (configuration not stated) | 103% (inactive)
53 | COc1ccc(S(=O)(=O)N(C)c2oc(-c3ccc(Cl)cc3)nc2C#N)cc1 | 98.2% (inactive)
54 | O=C(CSc1nnc(-c2ccc(Cl)c(Cl)c2)n1-c1ccccc1)Nc1ccc(C(=O)/C=C/c2ccc(Cl)cc2)cc1 | 88.6% (inactive)
55 | Cc1ccc(C(F)(F)F)cc1N1CCN(C(=O)[C@H]2C[C@H]2c2ccc(C(F)(F)F)nc2)CC1 | 93% (inactive)
56 | COc1ccc(S(=O)(=O)NC2c3ccccc3CC2O)cc1OC (configuration not stated) | 104% (inactive)
57 | CN1CCN(Cc2ccc(NC(=O)c3cncc(C#Cc4c(N)ncc5cc(F)ccc45)c3)cc2C(F)(F)F)CC1 | -94% (active)

Row | Compound | growth
58 | COc1ccccc1NC(=O)n1c(=O)cc(C)c2ccc(O)cc21 | 115% (inactive)
59 | CCCCCC(C)(O)C(C(=O)O)c1ccccc1 (configuration not stated) | 99.2% (inactive)
60 | C=C(C)[C@@H]1CC[C@]2(C(=O)NC(C)=O)CC[C@]3(C)[C@H](CC[C@@H]4[C@@]5(C)CCCNC(C)(C)[C@@H]5CC[C@]43C)[C@@H]12 | 59.4% (inactive)
61 | Nc1nc(N)c2c(n1)NC(c1cccc(Nc3ccnc4cc(C(F)(F)F)ccc34)c1)CC(c1ccc(Cl)cc1)=N2 (configuration not stated) | 68.9% (inactive)
62 | COc1cccc(-c2cc(-c3ccc(Nc4nc(Nc5ccc(Cl)cc5)nc(Nc5ccc(Cl)cc5)n4)cc3)nc(N)c2C#N)c1 | 59.2% (inactive)
63 | Cc1cc(=O)oc2cc(Oc3nc(-c4ccccc4)cn4c(-c5ccccc5)cnc34)ccc12 | 67.3% (inactive)
64 | COc1cc(OC)cc(C(=O)Nc2cnc(Nc3ccc(N4CCOCC4)nc3)nc2Oc2ccc(C(F)(F)F)cc2)c1 | 54.8% (inactive)
65 | COc1ccc(Cn2cc3c(c2)-c2oncc2CC3)cc1 | 72.5% (inactive)
66 | CN1CCN(Cn2nc(-c3cc(Cl)cc(Cl)c3Cl)oc2=S)CC1 | 94.5% (inactive)
67 | CC(C)(C)CC(C)(C)Nc1c(-c2c(O)c3ccccc3oc2=O)nc2sccn12 | 109% (inactive)
68 | O=C(O)CCCN1C(=O)CSC1=S | 102% (inactive)
69 | CC1(C)CC(=O)C2=C(C1)OC(C(=O)c1ccccc1)C2c1cccc(Oc2ccccc2)c1 (configuration not stated) | 53.1% (inactive)
70 | O=C(OCc1ccc2c(Br)cc(Br)c(O)c2n1)N1CCN(C(=O)c2cc3ccccc3[nH]2)CC1 | 49.3% (inactive)
71 | COc1cc(-c2ccc(-c3ccc(C(=N)N)s3)s2)cc(OC)c1OC | 9.32% (active)
72 | C(CCCSC1=NCCN1)CCSC1=NCCN1 | 97% (inactive)
73 | COc1ccc(NC(=O)c2sc3nc(C)c(C(=O)c4ccccc4)cc3c2N)cc1 | 96.4% (inactive)
74 | CNc1nc2ncc(-c3c(C)noc3C)cc2n1Cc1ccccc1 | 43.3% (inactive)
75 | COC(=O)[C@H](C)NC(=O)c1ccc(NC(=O)c2[nH]c(C)c(Cl)c2Cl)c(OCCN)c1 | 98.6% (inactive)
76 | Cc1[nH]c(C(=O)Nc2ccc(C(N)=O)cc2OC(C)C)c(Cl)c1Cl | 102% (inactive)
77 | COc1cc(/C=N/NC(=O)c2ccc3nc(-c4ccc(Cl)cc4)[nH]c3c2)cc(OC)c1OC | 51.2% (inactive)
